Test results published in PubChem BioAssay AID493001 (Johns Hopkins Ion Channel Center, 2010).
In all, about 1,900 compounds went through this assay and about 430 (23%) were called active.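 Rule for the calls: active = duplicate-averaged calcium rise in uninduced cells above buffer wells' mean plus 5 SD; inactive = the rest.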 A selection follows.

assay: direct calcium signal without carbachol stimulation – cell-based, HEK293 M3R, non-induced, no carbachol, second counter-screen, artefact control for RGS4 inhibitor project, confirmation (AID 493001); conditions: Fluo-4 calcium, at 10 µM; stronger effect = higher value, normalised: buffer wells 0%, carbachol wells 100%

| SMILES | calcium response (agonist-mode artifact) |
| --- | --- |
| Cc1ccc(NC(=O)c2c(NC(=O)CCC(=O)O)sc3c2CCCCC3)cc1 | inactive |
| Cc1ccc(Nc2nc(N)nc(CN3CCN(Cc4ccccc4)CC3)n2)cc1Cl | inactive |
| O=C(/C=C/Sc1ncn[nH]1)c1ccc(Cl)cc1 | 9% (active) |
| O=C1NC(c2ccc(-c3ccccc3[N+](=O)[O-])o2)C(C(=O)c2ccc(Cl)cc2)C(O)(C(F)(F)F)N1 (centres undefined) | 7% (active) |
| CCc1ccc(C2C(C#N)=C(N)N(N3CCOCC3)C3=C2C(=O)CC(C)(C)C3)s1 (centres undefined) | inactive |
| CCCCC1S/C(=N/N=C/c2cccs2)NC1=O (centres undefined) | inactive |
| Cc1nc(-c2ccccc2)sc1C(=O)/C=C/c1ccccc1 | 22.5% (active) |
| O=C(/C=C/c1ccc(Cl)c([N+](=O)[O-])c1)c1cccnc1 | inactive |
| CCCCOC(=O)CNc1nnc(SCC(=O)OCC)[nH]c1=O | inactive |
| COc1ccc(-c2csc(Nc3ccc(O)cc3)n2)cc1 | inactive |
| O=C1Nc2ccc(Br)cc2/C1=N/N=C/C1=C(N2CCOCC2)C(=C\c2ccccc2)/CC1 | inactive |
| CCOC(=O)C1=NN(c2ccc(Cl)cc2)/C(=C/C2=NCCc3cc(OC)c(OC)cc32)S1 | 7% (active) |
| Cc1nn2c(=O)cc(COC(=O)c3ccc(NC(=O)C(C)(C)C)cc3)nc2s1 | inactive |
| CCOC(=O)C1CCN(C(c2cc3cc(C)cc(C)c3[nH]c2=O)c2nnnn2C2CCCCC2)CC1 (centres undefined) | inactive |
| O=C(Nc1ccc(Cl)cc1)OCc1cc(-c2ccccc2)on1 | inactive |
| COC(=O)C1CCN(C(=O)c2cc(=O)[nH]c3ccccc23)CC1 | inactive |
| C=C(C)C(=O)O[C@H]1C/C(C)=C\C(=O)/C=C(\C)[C@H](O)[C@@H]2OC(=O)C(=C)[C@@H]21 | inactive |
| O=C(Nc1ccccc1)OCc1cc(-c2ccc(Cl)cc2)on1 | inactive |
| CCOc1ccc(/C=N/NC(=O)CSc2ccccn2)cc1O | inactive |
| O=C(NCCCc1ccccc1)C1CCC(CNc2c(N3CCCCC3)c(=O)c2=O)CC1 (centres undefined) | inactive |

| SMILES | calcium response (agonist-mode artifact) |
| --- | --- |
| O=C(COC(=O)c1cccc(Br)c1)Nc1cccc2c1C(=O)c1ccccc1C2=O | inactive |
| O=C(O)C(c1ccccc1)N1C(=O)/C(=C\c2ccc(-c3cccc(Cl)c3)o2)SC1=S (centres undefined) | 599% (active) |
| Cc1cc(C)nc(S/C=C/C(=O)c2ccccc2)n1 | inactive |
| C#CCOc1ccc(/C=C2/C(=O)ON=C2C)cc1OCC | inactive |
| C=CCOc1ccc(/C=C2/C(=O)ON=C2C)cc1OCC | 10% (active) |
| Cc1ccc(-c2c3c(=O)n(C)c(=O)n(C)c3cn2-n2cnnc2)cc1 | inactive |
| COc1ccc(C(C[N+](=O)[O-])n2nc(C)cc2C)cc1 (centres undefined) | 16% (active) |
| CC(C)Cc1nc(Nc2ccc(S(=O)(=O)N3CCCC3)cc2)c2nnn(Cc3ccccc3)c2n1 | inactive |
| COc1cc(/C=C2/C(=O)NN(c3cccc(Cl)c3)C2=O)cc(Br)c1O | 43.5% (active) |
| O=C(NCc1ccccc1)c1ccc(S(=O)(=O)Nc2cccc(C(F)(F)F)c2)cc1 | 13% (active) |
| CC(=O)Nc1ccc(S(=O)(=O)Nc2nc(-c3ccc(C(C)(C)C)cc3)cs2)cc1 | inactive |
| Cc1noc(NS(=O)(=O)c2ccc(N/C=C/C(=O)c3ccccc3)cc2)c1C | inactive |
| COc1ccc(OC)c(S(=O)(=O)N2CCCC(C(=O)N3CCC(C(N)=O)CC3)C2)c1 (centres undefined) | inactive |
| Cc1ccc(/C=C2\CCn3c2nc2cc(C(=O)O)ccc2c3=O)c(C)c1 | inactive |
| CCn1c(O)c(N=NC2=NC(=O)CS2)c2cc(C)ccc21 | inactive |
| O=C1c2ccccc2NC(c2ccc(-c3cccc(Cl)c3)o2)N1O (centres undefined) | inactive |
| O=[N+]([O-])c1c(NCCO)cc(Sc2nc3ccccc3s2)c2nonc12 | 114% (active) |
| Cc1ccc(SC(CC(=O)c2ccc(C(C)(C)C)cc2)C(=O)O)cc1 (centres undefined) | inactive |
| CNCC(O)c1ccc(O)c(O)c1 (centres undefined) | inactive |
| COC(=O)Cn1cc(/C=C/[N+](=O)[O-])c2ccccc21 | 11.5% (active) |

| SMILES | calcium response (agonist-mode artifact) |
| --- | --- |
| O=C(/C=C/c1ccc(Cl)c([N+](=O)[O-])c1)c1ccc(O)cc1 | inactive |
| c1ccc(C[C@H]2CNCCN2CCC23CC4CC(CC(C4)C2)C3)cc1 | inactive |
| COc1ccc(/C(O)=C2/C(=O)C(=O)N(c3nc(C)c(C)s3)C2c2ccco2)cc1 (centres undefined) | inactive |
| COc1ccccc1C1C(C#N)=C(N)Oc2c1c(-c1ccccc1)nn2-c1ccccc1 (centres undefined) | 8% (active) |
| CS(=O)(=O)N(CC(O)Cn1c2ccccc2c2ccccc21)c1cccc2ccccc12 (centres undefined) | inactive |
| COc1cc2c(cc1O)C(SC)=NC(C)(C)C2 | inactive |
| O=[N+]([O-])/C=C/c1ccc2c(ccn2Cc2ccccc2)c1 | 104% (active) |
| COc1cc(/C=C2/C(=O)ON=C2C)ccc1OCc1ccccc1F | 222% (active) |
| CCOc1ccc(NC(=O)C/C(C)=N/NC(=O)Cc2cccs2)cc1 | inactive |
| Cc1ccc(S/C(=N\S(=O)(=O)c2ccc(Cl)cc2)c2ccccc2)cc1 | 25% (active) |
| CCc1ccc2oc(-c3ccc(N)cc3)nc2c1 | inactive |
| O=C(O)c1ccc2c(c1)C(=O)N(c1ccc(/C=C/C(=O)c3ccccc3)cc1)C2=O | inactive |
| Cc1ccsc1/C=N/n1c(=S)[nH]nc(C)c1=O | inactive |
| O=S(=O)(Nc1nccs1)c1ccc2c(c1)OCCO2 | inactive |
| Cc1ccc(Nc2nc(N)nc(CSc3nnc(C)s3)n2)cc1 | inactive |
| CC(C)c1nc(SCC(=O)Nc2cccc(C(=O)O)c2)c2c3c(sc2n1)CCCC3 | inactive |
| Oc1ccc(/C=N/Nc2ccc(C(F)(F)F)cn2)cc1O | inactive |
| S=c1[nH]nc(-c2cccnc2)n1/N=C/C(Cl)=C\c1ccccc1 | inactive |
| COc1ccc(S(=O)(=O)Nc2ccc(O)c(Sc3nc4ccccc4s3)c2)cc1 | inactive |
